Laboratory results from the supplement of paper PMC12632987.
In all, about 1,800 sequences were measured (“median log2 fold change of GCK-ALFA target abundance (FLAG IP / Myc IP barcode read proportion)”: median about 0.14, lowest 2% from about -0.84 on). Shown is part of a subset that was picked to be rich in the lowest values.

T1: TRAF2, Q12933
T1 chain: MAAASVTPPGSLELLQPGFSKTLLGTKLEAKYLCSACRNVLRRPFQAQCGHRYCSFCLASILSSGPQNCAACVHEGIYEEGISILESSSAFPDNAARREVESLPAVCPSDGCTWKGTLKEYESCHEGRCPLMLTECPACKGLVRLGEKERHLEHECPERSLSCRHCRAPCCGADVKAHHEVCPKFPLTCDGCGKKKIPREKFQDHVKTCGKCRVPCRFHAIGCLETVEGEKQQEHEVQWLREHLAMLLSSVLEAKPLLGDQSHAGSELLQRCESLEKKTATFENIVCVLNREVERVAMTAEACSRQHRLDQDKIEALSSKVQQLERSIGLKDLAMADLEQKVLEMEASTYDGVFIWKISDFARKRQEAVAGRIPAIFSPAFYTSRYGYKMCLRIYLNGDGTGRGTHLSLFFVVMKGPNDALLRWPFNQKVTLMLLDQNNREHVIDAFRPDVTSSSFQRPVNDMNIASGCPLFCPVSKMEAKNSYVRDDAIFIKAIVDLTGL

B1: traf2_out_6_3_2512 (protein)
chain: EEEEERKRNEEALEEAAEMSLETIKIAAETTLKELEKAVEDPNATETDFLAYKSSLNLLLEIMKKHAEKHPEEKEEAEKFIEEMKKKLEELEKEWKKKRA
B2: traf2_out_20_3_2213 (protein)
chain: DELVAAVREQLAKIRELLEQARPRLAPEDYARLNALLARAEEALETDPSDALVALSELRRALLELAERARAAGDEELAKLLEEAAEAANKAANLVMQLLE
B3: traf2_out_17_162_1579 (protein)
chain: SELEEKLKELEEKLKELEKELKRFKEELKNLENKSKEELTDLLVEVSEARREALQLAEELKKLEKEIGEEKAKELIEKAEEIAEEFQRIANEIYKELLKK
B4: traf2_out_6_156_2416 (protein)
chain: MVEEILKEALEKVKELIKELAKAPESKKIQYISKIAGTAYRALQKLREAGASLEEIEEFAKRFLEETKKLAKEAGLPEDTINLLLSALQAVFDVAIAEAK
B5: traf2_out_6_3_2523 (protein)
chain: SEESLREDARRVLEGMGITTAEQLRRLVRAEVNAVRRLVSRPDTDEADLAGAESVLALAEAVVDVAAEELPDLTEEQVAELRALIEEARKLVEEKRAELA
B6: traf2_out_17_178_1720 (protein)
chain: SKEEYRKKISELTDKLIDLAEAAAARLLALARAEGTLSPEELAALEAARRRGSPNDTLALMRRVAPRLRSAAEAEALLADFEAQSKALAKEIAELYEKYE
B7: traf2_out_13_95_1096 (protein)
chain: SKELAEKIMEIADKMLDEVEKLLEELLKEAKKAGKLEEEVTEALNLARYRSINEAIHLLEELAKKHPEFKELYEKTIKEIKEIIKEAGKEVAKLIKEEKE
B8: traf2_out_13_95_1103 (protein)
chain: SEETAKKIMEVADKMLDKVEELLEKLLEKAKKAGKLEEEIEKALHLARYQSINEAIHLLKELAKKYPEFKEELEETIKEIEALRKQAGKEVAKIIKEEKE
B9: traf2_out_6_3_2524 (protein)
chain: SEESLRADARKILEGMGITTAEQLRTLVTAEVNAVRQLVSRPDTDRADLAGARSVLALSRAIVDVAAETLPDLTPEQVAALRALIAAAEELIAAREAELA
B10: traf2_out_16_104_1376 (protein)
chain: SAATDAAFQAIIARLEAIAERAQRLANELMKLYEKASPEEKEKISDALVEVSELRRRALAAAEAVRQAQAAGGDLAEAQATLAELEARLAEAEARVEELK
B11: traf2_out_11_169_872 (protein)
chain: KEAEKNRKLNDFALELNDEAKEKLKEFALKLAKELGLDVEEVKKIFEENKNKSLSAVAAALIKYFKEKGKEDAAAKIEKKYEELKEEINKKTSEKIKELE
B12: traf2_out_3_89_2287 (protein)
chain: SEEREKKIEELRRIIDRYLKGFEKSARRVAKEMLEEGYSLDTLEGVLNASKTALVEEIRRLAKERGLSEEDIKELVEEATKRLDEIVDKILEEAKKARAE
B13: traf2_out_19_16_1983 (protein)
chain: AEEEAERLLAEMRRHLDEALRLAEETVANLDKLSRDELMDRLVEISELVRRAQEALQRALELLADDPERRAAIRAEYDERLDRINRLMTKIVDRLLELLK
B14: traf2_out_11_79_931 (protein)
chain: SEKRKELEELIKKALKLVEELIKKLKEGNISEEEFAKTIEEILELLQRAMQLALELGLSDVLVLLSEARRHVLLSRTRNLEELEKAAKYLKEALKELEKE
B15: traf2_out_18_167_1826 (protein)
chain: SEEAEKKINELRDKLIEYSEIRRLALAAIEALRTDPAAAEAALAAVIAALEKVPEFRPDAERLKALPREELPAALEEIAERAQRKMNEIYKEIEEIKKKA
B16: traf2_out_6_3_2531 (protein)
chain: DRESLLADARKVLENMGITTAAELQRLVEAEVRAIRQLISRPDVDRADLAGARSVIALARAMVEVAAETLPDFTPEQQARLQALLAEAEELVRRREEELA
B17: traf2_out_20_3_2095 (protein)
chain: EELEKELEKALKEAAKLIKKAIALADPETAARLEALLKRLKAAEKLPLEDRLVALSAVRRELLALAEEARAAGREELAKLLEEAAEEVNRAMNLAYKIIE
B18: traf2_out_9_17_2611 (protein)
chain: SAEEEELKERLLEAIEEVLKELVEKGYITEEEAEEILKKVKELIEKGASPDEIIAEFLGMIASILLTKSNLSLPEANKIVGEAYRRLQERLEKIEKELAE
B19: traf2_out_16_104_1406 (protein)
chain: AAATQAAFDAIIAELNKIAEELGKIANKIYKKMETASPELKEKLTDALVDASELRRQALEAAVAAAQARATGGDLAAAQATLAELKKKAEEVKKKAEELF
B20: traf2_out_14_149_1255 (protein)
chain: SETEKKRKALEEARALMEEIAAILEAALAAGSTEVDRERLRALVEEARAILREQGFVLGHLLAIEEMLATTEEFTLADIEALLAEVRRAAESLAVLAEML
B21: traf2_out_6_3_2517 (protein)
chain: MEESIRKDARTVLENMGITTVEQLKKLVEANVNAVKKLVSRKDVDRADLAAANSVLNLTRAMVEVAAETLPDLTEEDVKEMNALIDEARELIEKKKKELE
B22: traf2_out_20_38_2040 (protein)
chain: EEEKEEEERLLEIAKKATEVADKTEAWVEEKLAAGVSPEEIIAETKKLITEKLAAIGKEEEAKELIERLDTLAAAGEVRRGVVLVMARAAAIVYQKEQEE
B23: traf2_out_20_3_2223 (protein)
chain: EELKREIEEELRKIEELLEKAKPLLPEEDYKKLKELLEKAREALETDLTDALVYLSELRRLALELAQEARAAGNEELAKLLEEMAERANRAAGLVLKAIE
B24: traf2_out_14_166_1275 (protein)
chain: MSPEEIERIRKIVDELEPLTDAAVARLEAILAANADKLTPEQLARVRALLDLARRNIGSSAINAIREIAAIFAAAGLAEAAAAARALADELEAKLKELNK
B25: traf2_out_18_167_1835 (protein)
chain: EEEKEKKRNELLDEMIDISEHYRAAIEYLELLAKDPKEAEAKKEEYMKKIDKDPELVAKIKEVLALPDEERKKAAKALADEVYDERQKKMQELWDKREAV
B26: traf2_out_20_38_2012 (protein)
chain: SEEEKEKEKEEKLIEHANEAYDRAEAWVAALQAAGKSVAEIAAEAKKRIRELLTAHGLEEEAEELIEDVDRVLDSPDAERLIVQILARAETLVFQKELQK
B27: traf2_out_13_95_1095 (protein)
chain: SAEVAAKINAIADKMLDEVLKILEELLKKMEKAGKLVEEVKEALDLAEKRSINEAIHLLKELAKKYPEFKEEFEEAIKKIEEIKREAGREVAKILKEEEE
B28: traf2_out_15_48_1341 (protein)
chain: SVEELRAVASEIADEIDAAKDAVAAELEALRPSAAPEQRAPLAEAIDAARHGRGQNTVLALLDRLEPLLAPEQAARVAALRDRLRAVVRAASARMAEVLK
B29: traf2_out_18_3_1931 (protein)
chain: SEEERKEVSDKIDEIVDDARARAERELERAREELPEKREEIDRLRAALEAGAAPFGILDALAELYEEAGKEEEAKEIEEYLSEKRKEMQELVDEYEKLIK

Molecular target: T1, TRAF2, Q12933
Experiment: median log2 fold change of GCK-ALFA target abundance (FLAG IP / Myc IP barcode read proportion) (log2 ratio); each designed protein is fused to an ALFA-tag nanobody in HEK293 cells to bring the named protein to FLAG-tagged glucokinase (GCK); Myc marks an untargeted standard; higher = target protein stabilised (more abundant)
Details: target protein: 3xFLAG-MCP-GCK-ALFA reporter; HEK293 landing pad (RPLP)
Method in brief: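 HEK293 landing-pad cells received a recombined binder library fused to the ALFA nanobody and were induced with 2 μg mL^−1 doxycycline, then transfected with a plasmid encoding a FLAG-tagged target and a Myc-tagged standard. Lysates were collected after 48 h for anti-FLAG and anti-Myc immunoprecipitation, and the circular RNA barcodes were reverse transcribed, amplified and sequenced. Target abundance for each binder is the median log2 ratio of FLAG to Myc barcode read proportions. Barcodes had to reach a proportion of at least 10^−7 in both replicates, each binder needed at least 3 barcodes per replicate, a pseudocount of 10^−6 was applied, and the two replicates were pooled.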

| Binder | median log2 fold change |
| --- | --- |
| B1 | 0.417 |
| B2 | 0.129 |
| B3 | 0.462 |
| B4 | -0.0768 |
| B5 | -0.222 |
| B6 | 0.2 |
| B7 | -0.702 |
| B8 | -1.3 |
| B9 | -0.125 |
| B10 | 0.417 |
| B11 | 0.289 |
| B12 | -0.239 |
| B13 | -0.215 |
| B14 | 0.265 |
| B15 | 0.154 |
| B16 | -0.925 |
| B17 | -0.0878 |
| B18 | 0.0354 |
| B19 | 0.196 |
| B20 | -0.105 |
| B21 | -1.1 |
| B22 | 0.281 |
| B23 | 0.163 |
| B24 | 0.268 |
| B25 | 0.297 |
| B26 | 0.283 |
| B27 | -0.132 |
| B28 | 0.194 |
| B29 | 0.304 |
